The assay concerns RIVA. The experiment in a line: growth inhibition by drug alone (1 - RLU/untreated control) (fraction); higher = stronger inhibition. The settings on record: 177Lu-lilotomab satetraxetan 0 ug/ml. The procedure:
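RIVA (RI-1) ABC-DLBCL cells were pretreated or not for 18 h with 0.5 ug/ml 177Lu-lilotomab satetraxetan (600 MBq/mg), washed and seeded (3000 cells/well) on 384-well plates pre-printed with the Selleck Cambridge Cancer Compound library. Viability was read by RealTime-Glo luminescence on days 3-6 after seeding. Effect = 1 - RLU/mean RLU of the 48 untreated no-drug control wells per plate; Bliss score = (M-E)/(1-Fa).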

Each structure is given as a SMILES string.

Consider `COCC[n+]1c2c(n(Cc3cnccn3)c1C)C(=O)c1ccccc1C2=O`, for which the “growth inhibition by drug alone” value reads like this: (10 nM, time (day): 3) 0.984; (10 nM, time (day): 4) 0.981; (10 nM, time (day): 5) 0.98; (10 nM, time (day): 6) 0.981; (100 nM, time (day): 3) 0.98; (100 nM, time (day): 4) 0.979. Moreover, the “growth inhibition by drug alone” value is 0.98 (100 nM, time (day): 5) and 0.979 (100 nM, time (day): 6).
For `COc1cc2c(N3CCN(C(=O)Nc4ccc(OC(C)C)cc4)CC3)ncnc2cc1OCCCN1CCCCC1` [Tandutinib (MLN518)], the “growth inhibition by drug alone” value runs as follows: (10 nM, time (day): 3) -0.157; (10 nM, time (day): 4) -0.175; (10 nM, time (day): 5) -0.185; (10 nM, time (day): 6) -0.222; (100 nM, time (day): 3) -0.102; (100 nM, time (day): 4) -0.12. The “growth inhibition by drug alone” value (100 nM, time (day): 5) is -0.163 and the “growth inhibition by drug alone” value (100 nM, time (day): 6) was -0.231.
Take `Cc1cc(Nc2cc(N3CCN(C)CC3)nc(Sc3ccc(NC(=O)C4CC4)cc3)n2)n[nH]1` [VX-680 (MK-0457, Tozasertib)]: the “growth inhibition by drug alone” value runs as follows: (10 nM, time (day): 3) -0.0364; (10 nM, time (day): 4) -0.0738; (10 nM, time (day): 5) -0.11; (10 nM, time (day): 6) -0.195; (100 nM, time (day): 3) -0.135; (100 nM, time (day): 4) -0.125. Also, the “growth inhibition by drug alone” value is, setting by setting: (100 nM, time (day): 5) -0.0167; (100 nM, time (day): 6) 0.173.
As for `Cc1[nH]c2ccccc2c1CCNCc1ccc(/C=C/C(=O)NO)cc1` [Panobinostat], the “growth inhibition by drug alone” value turned out to be 0.637 (10 nM, time (day): 3); 0.535 (10 nM, time (day): 4); 0.447 (10 nM, time (day): 5); 0.328 (10 nM, time (day): 6); 0.977 (100 nM, time (day): 3); 0.977 (100 nM, time (day): 4). Moreover, the “growth inhibition by drug alone” value is, setting by setting: (100 nM, time (day): 5) 0.975; (100 nM, time (day): 6) 0.975.
With `Nc1nc(Cl)nc2c1ncn2[C@H]1C[C@H](O)[C@@H](CO)O1` [Cladribine], the “growth inhibition by drug alone” value runs as follows: (10 nM, time (day): 3) 0.0585; (10 nM, time (day): 4) 0.0126; (10 nM, time (day): 5) 0.00678; (10 nM, time (day): 6) 0.0233; (100 nM, time (day): 3) -0.00435; (100 nM, time (day): 4) 0.239. The “growth inhibition by drug alone” value was 0.319 (100 nM, time (day): 5) and 0.387 (100 nM, time (day): 6).

The values above are taken from the supplement of paper PMC6897291.
